From PubChem BioAssay
Bm FixLJ act – increases Burkholderia fixLJ two-component signaling; B. multivorans fixK-promoter GFP reporter, 18 h; stronger effect = higher value; z-score (no concentration beside the values); hit rate 0.3% among 29,000;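 active = replicate mean overnight rise in green fluorescent reporter signal, 3 or more SD over negative controls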
Of the large screens only hits and unclear results are named; the others gave an inactive call; ! = not confirmed by another sample. Shown is part of a subset that was picked to be rich in hits.

COc1cc(C(=O)NC(c2ccc3c(c2)CCO3)C2CC(O)C2)ccc1F (stereo not given)	none
O=C(Cn1ncc2c3ccccc3n(Cc3ccccc3F)c2c1=O)N1CCCCCC1	none
Cc1ccc(S(=O)(=O)NCc2cc3n(n2)CCN(C(=O)C(C)C)C3)cc1C	none
COCCNC(=O)CCCn1c(=O)c2cc(OC)c(OC)cc2n(CC(=O)Nc2ccc(F)cc2)c1=O	none
CCn1c(N)nc2cc(C(=O)NCc3ccc(-n4cccn4)cc3)cnc21	none
COc1ccc(Nc2cc(C(=O)NCCc3ccc(C)cc3)c3ccccc3n2)c(OC)c1	none
COC(=O)Cc1c(C)c2ccc3c(c2oc1=O)CN(Cc1ccc(C)cc1)CO3	none
COc1ccc(OC)c(Nc2cc(C(=O)NCc3ccccc3)c3ccccc3n2)c1	Bm FixLJ act 4.2
CC1(C(=O)N2CCC3(CC2)c2nc[nH]c2CCN3C(=O)C2CCC2)COC1	none
